Compound activity from PubChem.
An excerpt weighted towards active compounds, which were near 4% of everything screened.
TRHR PAM: allosteric enhancers of human TRH receptor. P34981. TRHR cells, fluo-8 calcium fluorescence, EC20 TRH enhancement. enhancement, % at 2 µM. hit rate 0.66% among 360,000. AID 493056; in the data active = enhancement above about 30%; note: 0% is about no effect
Target sequence (P34981 whole entry, looked up): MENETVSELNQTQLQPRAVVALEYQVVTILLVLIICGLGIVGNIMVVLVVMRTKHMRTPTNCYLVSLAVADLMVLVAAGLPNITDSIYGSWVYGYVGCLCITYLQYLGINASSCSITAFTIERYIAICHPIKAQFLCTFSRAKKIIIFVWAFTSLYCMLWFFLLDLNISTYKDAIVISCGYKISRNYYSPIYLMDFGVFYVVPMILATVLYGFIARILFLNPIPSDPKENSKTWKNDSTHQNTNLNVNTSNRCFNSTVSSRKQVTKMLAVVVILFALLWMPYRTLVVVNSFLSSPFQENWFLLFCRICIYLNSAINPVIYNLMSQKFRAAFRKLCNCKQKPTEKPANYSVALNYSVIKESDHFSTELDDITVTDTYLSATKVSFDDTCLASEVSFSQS
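TRHR-expressing cells loaded with fluo-8 calcium dye were read kinetically (ex 480/em 530) during compound addition, then stimulated with an EC20 of TRH (10 nM final). Enhancement of the Gq-mediated intracellular calcium response was scored.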
Glioma ERSR ind: ER stress response induction in glioma | U87-MG GRP78 promoter luciferase reporter, 16 h | Potency, µM, for the others: top-dose activation, actives largely listed as activators | hit rate 0.02% among 420,000 | AID 602332; active = well fitted activation curve with a large enough effect; note: potency is the fitted concentration of half-maximal effect; series mostly up to about 76 µM; % of control where 0% means no effect; nearly all actives have a fitted effect of over 35% in size
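Stably transfected U87-MG human glioma cells carrying a GRP78-based luminescent sensor were seeded at 1000 cells/well, pin-dosed with compounds and incubated 16 h. Luciferase reagent was then added, and end-point luminescence was read after 10 min at room temperature.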
TRHR agonist: agonists of human TRH receptor. P34981. TRHR cells, calcium flux fluo-8, FDSS agonist mode. activation, % at 2 µM. hit rate 0.18% among 360,000. AID 493084; note: 0% is about no effect
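Agonist-mode FDSS calcium read (Ex 480/Em 530, 1 s cycles) in 1536-well TRHR cells with fluo-8 dye, after 10-cycle baseline and 23 nL compound addition; TRH at EC20 (10 nM final) added afterwards for the enhancer phase.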
D1 agonist: human D1 receptor agonism; activation, % at 2 µM; P21728; hit rate 1% among 360,000; HEK293 T-REx D1 cells, calcium flux, agonist mode; note: 0% is about no effect
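Tetracycline-induced HEK293 TREx D1 cells, force-coupled to calcium signalling, were dye-loaded with a no-wash calcium kit. Compound was pin-added after a 10 s baseline. Fluorescence was read kinetically at 1 cycle/s for 180 s, with calcium rises flagged as agonism.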
D1 PAM: potentiators of human D1 dopamine receptor. potentiation, % at 10 µM. AID 504651. P21728. HEK293 TREx D1 cells, calcium flux, dopamine EC20 potentiation. hit rate 0.036% among 360,000; in the data active = potentiation above about 30%; note: 0% is about no effect
D1 antagonist: blocks dopamine activation of the human D1 receptor; activity change, negative = inhibition, % at 10 µM; HEK293 TREx D1 cells, calcium flux, dopamine EC80; stronger effect = lower value; hit rate 3.2% among 360,000; in the data active = activity change below about -30%; note: % is set by controls: 0 for no effect and ±100 for the full control effect
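Tetracycline-induced HEK293 T-REx cells with force-coupled D1 receptor were loaded with a no-wash calcium dye. Compound was added after a 10 s baseline and read kinetically for 180 s; EC80 dopamine was then added and calcium flux followed another 180 s.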
Active calls of the source: *; ! = not active in a repeat. Cut-off read from the data, not from the text of the source, unless noted: active = activation above about 30%; inactive = the rest.

Results for COc1ccc2c(c1)c(C(=O)N/N=C/c1cccc(O)c1)c(C)n2C ?
TRHR PAM: 1.6; Glioma ERSR ind: -0.7%; TRHR agonist: -0.3; D1 agonist: 1.3; D1 PAM: 18.2; D1 antagonist: -11.7

Results for COc1ccc(OC)c(-c2cc(C(=O)NCc3ccco3)no2)c1 ?
TRHR PAM: -5.1; Glioma ERSR ind: 3.0%; TRHR agonist: 0.1; D1 agonist: 3.2; D1 PAM: -16.2; D1 antagonist: -33.5*

Results for NC(=O)CC(NC(=O)Cc1ccc(Cl)cc1)c1ccc(NC2CCCCC2)c([N+](=O)[O-])c1 (configuration not stated) ?
TRHR PAM: -2.3; Glioma ERSR ind: -4.1%; TRHR agonist: 0.0; D1 agonist: 2.1; D1 PAM: 1.4; D1 antagonist: -7.6

Results for CCCCc1ccc(NS(=O)(=O)c2c(C)n(C)c(=O)n(C)c2=O)cc1 ?
TRHR PAM: 2.7; Glioma ERSR ind: 14.2%; TRHR agonist: 1.5; D1 agonist: 18.1; D1 PAM: 3.5; D1 antagonist: 16.0

What do the screens show for `O=C(/C=C/c1cccc([N+](=O)[O-])c1)N1CCN(c2ccccc2F)CC1`?
TRHR PAM: 3.5; Glioma ERSR ind: -4.4%; TRHR agonist: -0.4; D1 agonist: 0.0; D1 PAM: -7.5; D1 antagonist: -58.4*

How did O=C(O)CCc1ccc(-c2ccc(Cl)cc2)n1CCC(=O)O do in these assays?
TRHR PAM: 0.9; Glioma ERSR ind: -6.8%; TRHR agonist: 1.0; D1 agonist: 2.6; D1 PAM: 4.2; D1 antagonist: -13.3

What do the screens show for `O=C1/C(=C/c2cccs2)Sc2ccccc21`?
TRHR PAM: 2.2; Glioma ERSR ind: 2.4%; TRHR agonist: 1.7; D1 agonist: 2.5; D1 PAM: 1.0; D1 antagonist: -93.3*

What do the screens show for `CCCCCCOC(=O)c1ccc(NC(=O)c2cc(OC)c(OC)c(OC)c2Br)cc1`?
TRHR PAM: 23.1; Glioma ERSR ind: -1.4%; TRHR agonist: -1.0; D1 agonist: 46.0*; D1 PAM: 1.1

Results for COc1ccc(CCC(=O)N2CCN(S(=O)(=O)c3cccc(Cl)c3)CC2)cc1 ?
TRHR PAM: 16.1; Glioma ERSR ind: -4.0%; TRHR agonist: -0.7; D1 agonist: -0.8; D1 PAM: -4.3; D1 antagonist: -38.5*

Results for Cc1ccc2nc(N/C(=N/S(=O)(=O)c3ccc(F)cc3F)c3ccccc3)sc2c1 ?
TRHR PAM: 2.6; Glioma ERSR ind: 0.9%; TRHR agonist: -0.6; D1 agonist: 12.6; D1 PAM: 0.9; D1 antagonist: 3.4

How did O=C(COc1ccc(Br)cc1)N(CCO)CCO do in these assays?
TRHR PAM: 14.4; Glioma ERSR ind: -3.3%; TRHR agonist: 0.3; D1 agonist: -0.8; D1 PAM: -4.9; D1 antagonist: -7.1

Results for CN(C)/C=C/C(=O)c1ccc(Cl)cc1 ?
TRHR PAM: 5.5; Glioma ERSR ind: 2.0%; TRHR agonist: -0.9; D1 agonist: 7.7; D1 PAM: -1.9; D1 antagonist: -86.1*

How did O=C(NC(=S)Nc1ccc(Br)c(Cl)c1)C1CC1 do in these assays?
TRHR PAM: 2.2; Glioma ERSR ind: 6.6%; TRHR agonist: -0.2; D1 agonist: 3.7; D1 PAM: -4.9; D1 antagonist: -35.8*

What do the screens show for `CCCNCC(O)COc1ccccc1C(=O)CCc1ccccc1` (configuration not stated)?
TRHR PAM: -8.8; Glioma ERSR ind: -4.6%; TRHR agonist: 1.5; D1 antagonist: -51.9*

What do the screens show for `Cc1ccc2c(c1)N(CC(=O)Nc1ccccc1F)C(=O)CO2`?
TRHR PAM: 0.7; Glioma ERSR ind: -4.0%; TRHR agonist: 0.7; D1 agonist: 10.4; D1 PAM: -0.5; D1 antagonist: -1.7
